Experimental findings from PMC7862700, “An all-to-all approach to the identification of sequence-specific readers for epigenetic DNA modifications on cytosine” are described below.

Experiment in all cases: DAPPL (digital affinity profiling via proximity ligation, sequencing); 10 mM Tris-HCl pH 7.5, 50 mM NaCl, 1 mM DTT, 4% glycerol, room temperature, 30 min; GST-TFs on glutathione beads, 16-mer random dsDNA library, 0.1% formaldehyde crosslink after washing; high values mean tight binding
One assay addresses T1, FLI1 (Homo sapiens, UniProt Q01543 1-452).
T1 sequence: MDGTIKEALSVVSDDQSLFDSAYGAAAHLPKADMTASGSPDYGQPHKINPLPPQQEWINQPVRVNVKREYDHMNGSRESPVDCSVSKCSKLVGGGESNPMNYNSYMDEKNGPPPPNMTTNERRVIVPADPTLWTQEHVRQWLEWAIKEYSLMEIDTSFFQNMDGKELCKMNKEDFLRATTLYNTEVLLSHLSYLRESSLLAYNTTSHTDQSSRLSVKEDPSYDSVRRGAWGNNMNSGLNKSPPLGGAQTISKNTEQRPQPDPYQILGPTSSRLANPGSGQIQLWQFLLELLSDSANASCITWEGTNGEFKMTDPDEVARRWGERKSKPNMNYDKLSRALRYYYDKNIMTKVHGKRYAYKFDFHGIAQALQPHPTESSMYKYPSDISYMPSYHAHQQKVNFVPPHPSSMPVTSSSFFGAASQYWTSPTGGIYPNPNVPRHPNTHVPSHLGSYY
Particulars: protein: recombinant; tags: N-terminal GST; dsDNA, one strand shown. The essentials: (§1)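 Beads coated with glutathione captured GST-fused human transcription factors that had been expressed in yeast, and the factors were then given DNA barcodes and pooled with a tag-only sample. The pools were incubated with 200 nmole of a random double-stranded 16-mer DNA library in Tris/NaCl/DTT/glycerol buffer for 30 min at room temperature, washed, crosslinked with 0.1% formaldehyde and proximity-ligated with BsaI/T4 ligase at 37 °C for 1 h. PCR amplification and Illumina NextSeq500 sequencing came last. Binding signal is each hexamer's read frequency for a factor divided by its frequency for the tag-only sample.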

The next assay deals with T2, ELK1 (Homo sapiens, UniProt P19419 1-428).
T2 sequence: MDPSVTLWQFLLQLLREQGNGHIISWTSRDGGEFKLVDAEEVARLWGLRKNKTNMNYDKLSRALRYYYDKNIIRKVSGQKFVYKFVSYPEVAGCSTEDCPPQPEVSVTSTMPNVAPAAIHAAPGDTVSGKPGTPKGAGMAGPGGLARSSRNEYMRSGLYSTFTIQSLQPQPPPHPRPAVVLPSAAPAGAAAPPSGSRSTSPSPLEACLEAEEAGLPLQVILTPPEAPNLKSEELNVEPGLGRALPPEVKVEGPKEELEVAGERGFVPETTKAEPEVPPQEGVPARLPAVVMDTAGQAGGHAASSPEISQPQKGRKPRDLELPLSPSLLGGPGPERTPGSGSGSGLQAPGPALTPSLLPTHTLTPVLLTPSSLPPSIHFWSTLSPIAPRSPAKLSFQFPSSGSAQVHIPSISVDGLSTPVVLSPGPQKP
As to conditions: protein: recombinant; tags: N-terminal GST; dsDNA, one strand shown. The procedure, abridged:
as §1

The next assay deals with T3, ERG (Homo sapiens, UniProt P11308 1-479).
T3 sequence: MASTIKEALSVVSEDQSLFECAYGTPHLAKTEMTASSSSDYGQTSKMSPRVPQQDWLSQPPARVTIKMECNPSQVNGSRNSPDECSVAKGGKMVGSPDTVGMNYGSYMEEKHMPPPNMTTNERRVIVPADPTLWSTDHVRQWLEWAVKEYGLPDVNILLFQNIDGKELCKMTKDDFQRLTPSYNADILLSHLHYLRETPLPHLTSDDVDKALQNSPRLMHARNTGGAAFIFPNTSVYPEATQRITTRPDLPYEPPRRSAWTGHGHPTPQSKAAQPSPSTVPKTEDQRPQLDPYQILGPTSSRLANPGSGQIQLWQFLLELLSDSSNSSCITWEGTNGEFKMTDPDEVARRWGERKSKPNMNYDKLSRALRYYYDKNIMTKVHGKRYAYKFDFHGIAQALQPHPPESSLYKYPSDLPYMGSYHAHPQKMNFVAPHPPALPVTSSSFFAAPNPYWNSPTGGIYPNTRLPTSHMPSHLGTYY
Particulars: protein: recombinant; tags: N-terminal GST; dsDNA, one strand shown. The essentials: as §1

In another assay the target is T4, EHF (Homo sapiens, UniProt Q9NZC4 1-300).
T4 sequence: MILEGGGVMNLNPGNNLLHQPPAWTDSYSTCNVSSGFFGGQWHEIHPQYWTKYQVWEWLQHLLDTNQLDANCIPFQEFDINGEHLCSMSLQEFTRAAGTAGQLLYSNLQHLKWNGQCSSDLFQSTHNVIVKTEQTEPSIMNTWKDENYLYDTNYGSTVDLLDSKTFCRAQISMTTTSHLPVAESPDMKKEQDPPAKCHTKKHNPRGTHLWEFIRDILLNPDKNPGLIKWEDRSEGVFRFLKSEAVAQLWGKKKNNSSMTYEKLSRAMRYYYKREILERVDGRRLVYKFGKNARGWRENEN
Particulars: protein: recombinant; tags: N-terminal GST; dsDNA, one strand shown. The essentials: as §1

The target in another assay is SPI1 (Homo sapiens, UniProt P17947 1-270). As to conditions: protein: recombinant; tags: N-terminal GST; dsDNA, one strand shown. The essentials: as §1
The target in a further assay is SPIB (Homo sapiens, UniProt Q01892 1-262). Particulars: protein: recombinant; tags: N-terminal GST; dsDNA, one strand shown. The procedure, abridged:
as §1

For another assay, the target named is T5, ELK3 (Homo sapiens, UniProt P41970 1-407).
T5 sequence: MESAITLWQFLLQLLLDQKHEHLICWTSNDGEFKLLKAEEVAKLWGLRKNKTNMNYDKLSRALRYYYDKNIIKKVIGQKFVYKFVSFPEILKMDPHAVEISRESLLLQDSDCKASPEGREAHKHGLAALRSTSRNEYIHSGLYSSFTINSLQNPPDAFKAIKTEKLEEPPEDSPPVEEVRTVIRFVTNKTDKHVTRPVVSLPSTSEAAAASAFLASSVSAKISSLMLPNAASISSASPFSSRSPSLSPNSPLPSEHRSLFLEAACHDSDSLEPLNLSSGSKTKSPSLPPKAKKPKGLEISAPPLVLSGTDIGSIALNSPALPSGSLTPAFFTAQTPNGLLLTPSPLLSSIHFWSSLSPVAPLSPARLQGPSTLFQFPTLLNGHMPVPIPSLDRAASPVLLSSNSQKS
Particulars: protein: recombinant; tags: N-terminal GST; dsDNA, one strand shown. The procedure, abridged: as §1

The target in a further assay is T6, FEV (Homo sapiens, UniProt Q99581 1-238).
T6 sequence: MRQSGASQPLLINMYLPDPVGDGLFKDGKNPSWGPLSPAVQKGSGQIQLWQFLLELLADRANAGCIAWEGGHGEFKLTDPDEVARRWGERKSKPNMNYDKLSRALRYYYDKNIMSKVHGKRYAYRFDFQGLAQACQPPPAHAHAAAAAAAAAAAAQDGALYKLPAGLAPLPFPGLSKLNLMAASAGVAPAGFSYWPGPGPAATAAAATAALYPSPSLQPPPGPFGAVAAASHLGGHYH
Particulars: protein: recombinant; tags: N-terminal GST; dsDNA, one strand shown. The procedure, abridged: as §1

A further assay has as its target ETV5 (Homo sapiens, UniProt P41161 1-510). Particulars: protein: recombinant; tags: N-terminal GST; dsDNA, one strand shown. The essentials:
as §1

In the next assay the target is HSF1 (Homo sapiens, UniProt Q00613 1-529). As to conditions: protein: recombinant; tags: N-terminal GST; chain copies: 3; dsDNA, one strand shown. The essentials: as §1
In the next assay the target is T7, SPIC (Homo sapiens, UniProt Q8N5J4 1-248).
T7 sequence: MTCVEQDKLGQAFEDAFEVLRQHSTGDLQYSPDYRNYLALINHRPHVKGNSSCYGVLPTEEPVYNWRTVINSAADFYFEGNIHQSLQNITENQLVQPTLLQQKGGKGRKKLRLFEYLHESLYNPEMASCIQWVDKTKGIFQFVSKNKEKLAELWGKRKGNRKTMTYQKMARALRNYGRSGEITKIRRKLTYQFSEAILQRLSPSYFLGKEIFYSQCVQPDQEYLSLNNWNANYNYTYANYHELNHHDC
As to conditions: protein: recombinant; tags: N-terminal GST; dsDNA, one strand shown. The procedure, abridged:
as §1

The target of a further assay is ELF4 (Homo sapiens, UniProt Q99607 1-663). Particulars: protein: recombinant; tags: N-terminal GST; dsDNA, one strand shown. The procedure, abridged:
as §1

A further assay concerns the target T8, ELF3 (Homo sapiens, UniProt P78545 1-371).
T8 sequence: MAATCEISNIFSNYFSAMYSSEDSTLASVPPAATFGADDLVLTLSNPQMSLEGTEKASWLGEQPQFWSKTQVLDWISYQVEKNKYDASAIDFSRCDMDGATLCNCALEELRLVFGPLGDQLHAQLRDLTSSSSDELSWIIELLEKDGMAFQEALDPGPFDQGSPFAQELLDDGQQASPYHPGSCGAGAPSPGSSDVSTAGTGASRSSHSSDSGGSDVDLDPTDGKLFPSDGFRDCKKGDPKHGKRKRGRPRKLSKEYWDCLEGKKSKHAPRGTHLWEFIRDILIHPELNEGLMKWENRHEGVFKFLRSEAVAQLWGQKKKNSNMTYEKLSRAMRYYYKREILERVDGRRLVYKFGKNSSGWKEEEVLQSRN
As to conditions: protein: recombinant; tags: N-terminal GST; dsDNA, one strand shown. The procedure, abridged: as §1

The target in a further assay is CRX (Homo sapiens, UniProt O43186 1-299). Particulars: protein: recombinant; tags: N-terminal GST; dsDNA, one strand shown. The essentials:
as §1

Another assay addresses ETV1 (Homo sapiens, UniProt P50549 1-477). As to conditions: protein: recombinant; tags: N-terminal GST; dsDNA, one strand shown. The essentials:
as §1

The target in the next assay is T9, GABPA (Homo sapiens, UniProt Q06546 1-454).
T9 sequence: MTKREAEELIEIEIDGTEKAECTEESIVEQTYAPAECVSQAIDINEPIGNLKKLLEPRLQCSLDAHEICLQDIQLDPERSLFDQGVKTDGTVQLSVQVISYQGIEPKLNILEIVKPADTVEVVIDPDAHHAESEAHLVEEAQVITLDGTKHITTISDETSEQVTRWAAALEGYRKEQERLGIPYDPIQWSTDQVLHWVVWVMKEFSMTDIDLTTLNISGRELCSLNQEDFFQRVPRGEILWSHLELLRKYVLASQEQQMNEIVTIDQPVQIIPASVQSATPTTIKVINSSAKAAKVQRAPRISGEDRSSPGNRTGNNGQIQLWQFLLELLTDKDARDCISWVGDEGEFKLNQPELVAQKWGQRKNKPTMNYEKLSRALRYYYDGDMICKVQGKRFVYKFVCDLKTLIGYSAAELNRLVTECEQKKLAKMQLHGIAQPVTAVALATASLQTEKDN
As to conditions: protein: recombinant; tags: N-terminal GST; dsDNA, one strand shown. The essentials: as §1

In a further assay the target is ELF1 (Homo sapiens, UniProt P32519 1-619). As to conditions: protein: recombinant; tags: N-terminal GST; dsDNA, one strand shown. The procedure, abridged: as §1
A further assay has as its target T10, ETV2 (Homo sapiens, UniProt O00321 1-342).
T10 sequence: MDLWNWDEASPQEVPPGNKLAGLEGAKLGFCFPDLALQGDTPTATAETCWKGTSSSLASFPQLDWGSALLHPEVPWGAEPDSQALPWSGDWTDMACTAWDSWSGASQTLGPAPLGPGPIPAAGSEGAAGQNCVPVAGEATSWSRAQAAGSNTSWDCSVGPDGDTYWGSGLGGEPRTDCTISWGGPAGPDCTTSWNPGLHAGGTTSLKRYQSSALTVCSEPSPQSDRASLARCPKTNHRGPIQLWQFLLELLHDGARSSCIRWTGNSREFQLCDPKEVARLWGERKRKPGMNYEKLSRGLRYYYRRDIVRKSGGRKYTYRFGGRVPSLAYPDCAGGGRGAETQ
As to conditions: protein: recombinant; tags: N-terminal GST; dsDNA, one strand shown. The essentials: as §1

HSF1, sequence (Q00613 whole entry): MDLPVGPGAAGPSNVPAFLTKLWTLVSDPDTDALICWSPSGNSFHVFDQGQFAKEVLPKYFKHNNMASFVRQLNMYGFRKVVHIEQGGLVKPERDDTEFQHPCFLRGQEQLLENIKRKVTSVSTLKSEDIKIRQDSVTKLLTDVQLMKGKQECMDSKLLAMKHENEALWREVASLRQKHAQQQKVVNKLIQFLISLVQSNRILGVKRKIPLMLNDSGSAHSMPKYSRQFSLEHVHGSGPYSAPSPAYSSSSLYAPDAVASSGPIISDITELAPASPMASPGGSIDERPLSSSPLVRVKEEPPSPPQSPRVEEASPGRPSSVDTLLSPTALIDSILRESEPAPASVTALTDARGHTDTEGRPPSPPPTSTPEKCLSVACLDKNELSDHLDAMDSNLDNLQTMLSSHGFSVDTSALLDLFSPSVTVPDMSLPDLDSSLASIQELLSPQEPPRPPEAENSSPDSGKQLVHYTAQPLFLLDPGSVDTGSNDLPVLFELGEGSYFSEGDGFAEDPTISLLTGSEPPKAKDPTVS
ETV5, sequence (P41161 whole entry): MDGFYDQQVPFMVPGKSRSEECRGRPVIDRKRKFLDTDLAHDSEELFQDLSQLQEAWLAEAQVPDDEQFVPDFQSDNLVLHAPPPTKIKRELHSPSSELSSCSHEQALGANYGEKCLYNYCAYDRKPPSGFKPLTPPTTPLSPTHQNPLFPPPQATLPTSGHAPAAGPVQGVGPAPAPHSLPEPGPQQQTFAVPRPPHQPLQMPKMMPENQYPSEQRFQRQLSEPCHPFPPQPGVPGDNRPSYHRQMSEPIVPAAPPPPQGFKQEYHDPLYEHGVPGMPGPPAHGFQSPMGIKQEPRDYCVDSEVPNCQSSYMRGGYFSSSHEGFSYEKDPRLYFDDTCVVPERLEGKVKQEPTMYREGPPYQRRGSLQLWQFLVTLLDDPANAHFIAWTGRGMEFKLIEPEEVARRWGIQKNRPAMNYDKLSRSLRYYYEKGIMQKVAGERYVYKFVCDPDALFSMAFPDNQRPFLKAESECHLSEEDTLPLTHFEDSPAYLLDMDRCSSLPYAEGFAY
ELF4, sequence (Q99607 whole entry): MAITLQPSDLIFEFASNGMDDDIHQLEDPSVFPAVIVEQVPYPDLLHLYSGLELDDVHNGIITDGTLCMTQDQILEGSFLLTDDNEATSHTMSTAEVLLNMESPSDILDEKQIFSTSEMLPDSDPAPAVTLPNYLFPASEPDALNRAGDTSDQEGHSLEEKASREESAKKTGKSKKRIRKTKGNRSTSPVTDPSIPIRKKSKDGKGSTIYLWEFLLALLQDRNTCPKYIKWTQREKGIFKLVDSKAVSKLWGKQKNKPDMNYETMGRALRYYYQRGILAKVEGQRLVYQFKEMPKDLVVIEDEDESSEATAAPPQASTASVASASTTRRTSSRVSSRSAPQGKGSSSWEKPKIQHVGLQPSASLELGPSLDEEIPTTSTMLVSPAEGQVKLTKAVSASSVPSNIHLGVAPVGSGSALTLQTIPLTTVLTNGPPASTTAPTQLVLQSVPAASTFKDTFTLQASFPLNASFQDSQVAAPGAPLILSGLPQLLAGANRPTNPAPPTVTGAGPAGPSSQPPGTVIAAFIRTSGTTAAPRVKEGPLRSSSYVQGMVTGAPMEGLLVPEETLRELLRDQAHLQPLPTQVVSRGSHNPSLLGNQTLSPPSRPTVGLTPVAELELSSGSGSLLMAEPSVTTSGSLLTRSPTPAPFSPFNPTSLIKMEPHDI
CRX, sequence (O43186 whole entry): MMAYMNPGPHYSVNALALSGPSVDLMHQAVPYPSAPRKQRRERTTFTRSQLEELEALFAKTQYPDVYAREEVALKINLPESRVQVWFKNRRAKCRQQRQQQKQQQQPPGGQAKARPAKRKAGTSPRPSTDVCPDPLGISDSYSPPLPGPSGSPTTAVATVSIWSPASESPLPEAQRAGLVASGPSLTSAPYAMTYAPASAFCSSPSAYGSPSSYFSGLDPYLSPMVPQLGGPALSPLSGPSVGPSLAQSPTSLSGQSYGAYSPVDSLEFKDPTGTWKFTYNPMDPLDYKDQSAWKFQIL
ETV1, sequence (P50549 whole entry): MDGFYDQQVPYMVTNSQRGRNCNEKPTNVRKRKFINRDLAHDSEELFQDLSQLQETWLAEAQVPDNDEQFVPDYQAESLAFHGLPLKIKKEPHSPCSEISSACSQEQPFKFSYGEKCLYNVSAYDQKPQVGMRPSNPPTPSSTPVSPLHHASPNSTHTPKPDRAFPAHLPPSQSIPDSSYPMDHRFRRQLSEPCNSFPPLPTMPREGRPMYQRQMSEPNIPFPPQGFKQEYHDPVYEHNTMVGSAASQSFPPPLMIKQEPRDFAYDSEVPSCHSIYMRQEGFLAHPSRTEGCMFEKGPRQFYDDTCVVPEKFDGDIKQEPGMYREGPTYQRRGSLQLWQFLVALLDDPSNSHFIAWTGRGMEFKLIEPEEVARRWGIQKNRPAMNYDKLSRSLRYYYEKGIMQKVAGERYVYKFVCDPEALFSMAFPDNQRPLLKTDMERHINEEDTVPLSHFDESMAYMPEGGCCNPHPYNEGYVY
SPIB, sequence (Q01892 whole entry): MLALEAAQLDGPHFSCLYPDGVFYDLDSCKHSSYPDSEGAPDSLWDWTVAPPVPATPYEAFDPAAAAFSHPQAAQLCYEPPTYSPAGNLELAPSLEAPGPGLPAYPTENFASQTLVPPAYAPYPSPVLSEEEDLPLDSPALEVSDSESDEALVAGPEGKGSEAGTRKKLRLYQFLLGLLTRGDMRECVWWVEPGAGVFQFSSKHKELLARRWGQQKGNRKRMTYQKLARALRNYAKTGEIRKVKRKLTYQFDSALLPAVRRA
ELF1, sequence (P32519 whole entry): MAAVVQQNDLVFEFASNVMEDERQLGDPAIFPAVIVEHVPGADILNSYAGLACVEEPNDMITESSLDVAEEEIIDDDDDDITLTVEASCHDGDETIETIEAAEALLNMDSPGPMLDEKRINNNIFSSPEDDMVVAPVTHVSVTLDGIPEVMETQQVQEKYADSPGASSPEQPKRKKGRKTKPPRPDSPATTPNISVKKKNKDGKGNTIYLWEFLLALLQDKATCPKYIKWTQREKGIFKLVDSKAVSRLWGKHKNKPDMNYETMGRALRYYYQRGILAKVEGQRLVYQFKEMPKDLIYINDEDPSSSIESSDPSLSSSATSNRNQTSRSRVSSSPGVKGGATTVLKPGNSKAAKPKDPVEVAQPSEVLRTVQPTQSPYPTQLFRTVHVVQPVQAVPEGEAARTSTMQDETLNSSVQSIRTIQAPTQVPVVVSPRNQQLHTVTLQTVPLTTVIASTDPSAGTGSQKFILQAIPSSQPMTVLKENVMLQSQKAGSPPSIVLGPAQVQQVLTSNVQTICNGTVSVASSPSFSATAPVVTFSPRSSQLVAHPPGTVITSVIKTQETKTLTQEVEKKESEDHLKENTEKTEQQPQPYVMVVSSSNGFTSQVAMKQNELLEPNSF

In the case of AAATCG, the binding signal with FLI1 was 1.03 fold enrichment (6-mer frequency, TF over GST control); with ELK1, 1.01 fold enrichment (6-mer frequency, TF over GST control); in the assay with ERG, 1.06 fold enrichment (6-mer frequency, TF over GST control); with EHF, 1.03 fold enrichment (6-mer frequency, TF over GST control); in the assay with SPI1 it was 1.01 fold enrichment (6-mer frequency, TF over GST control); in the assay with SPIB, 1.04 fold enrichment (6-mer frequency, TF over GST control). For the same sequence, the binding signal with ELK3 was 1.04 fold enrichment (6-mer frequency, TF over GST control); in the assay with FEV, 1 fold enrichment (6-mer frequency, TF over GST control); in the assay with ETV5, 1.04 fold enrichment (6-mer frequency, TF over GST control); in the assay with HSF1, 1.18 fold enrichment (6-mer frequency, TF over GST control); with SPIC it was 1 fold enrichment (6-mer frequency, TF over GST control); in the assay with ELF4 it was 1.11 fold enrichment (6-mer frequency, TF over GST control). Further, the binding signal with ELF3 is 1.03 fold enrichment (6-mer frequency, TF over GST control); with CRX it was 1.26 fold enrichment (6-mer frequency, TF over GST control); in the assay with ETV1, 1.05 fold enrichment (6-mer frequency, TF over GST control).
On to GTACTA, for which the binding signal was 1.16 fold enrichment (6-mer frequency, TF over GST control) with FLI1; 1.06 fold enrichment (6-mer frequency, TF over GST control) with ELK1; 1.12 fold enrichment (6-mer frequency, TF over GST control) with GABPA; 1.07 fold enrichment (6-mer frequency, TF over GST control) with ERG; 1.19 fold enrichment (6-mer frequency, TF over GST control) with ELF1; 1.14 fold enrichment (6-mer frequency, TF over GST control) with EHF. The binding signal with SPI1 was 1.02 fold enrichment (6-mer frequency, TF over GST control); with SPIB, 1.1 fold enrichment (6-mer frequency, TF over GST control); with ELK3, 1.02 fold enrichment (6-mer frequency, TF over GST control); in the assay with FEV, 1.12 fold enrichment (6-mer frequency, TF over GST control); with ETV5, 1.14 fold enrichment (6-mer frequency, TF over GST control); in the assay with HSF1, 1.15 fold enrichment (6-mer frequency, TF over GST control). Also, the binding signal in the assay with SPIC was 1.11 fold enrichment (6-mer frequency, TF over GST control); in the assay with ELF4 it was 1.08 fold enrichment (6-mer frequency, TF over GST control); with ETV2 it was 1.21 fold enrichment (6-mer frequency, TF over GST control); in the assay with CRX, 1.12 fold enrichment (6-mer frequency, TF over GST control); in the assay with ETV1, 1.13 fold enrichment (6-mer frequency, TF over GST control).
